EBV gp42 inh: blocks Epstein-Barr virus glycoprotein 42 binding. hit rate 0.42% among 220,000. Fluorescence polarization binding assay, mP read-out. inhibition, % (tested at 21.74 µM). Q1HVG2; in the data active means inhibition above about 50%
Target sequence (Q1HVG2 whole entry, looked up): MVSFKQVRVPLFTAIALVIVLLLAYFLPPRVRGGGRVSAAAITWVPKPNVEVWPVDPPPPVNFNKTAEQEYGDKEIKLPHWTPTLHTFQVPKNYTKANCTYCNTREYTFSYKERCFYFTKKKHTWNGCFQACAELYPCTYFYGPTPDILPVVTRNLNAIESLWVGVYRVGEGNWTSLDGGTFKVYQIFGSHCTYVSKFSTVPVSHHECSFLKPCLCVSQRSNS
Bcl-xL primary: inhibitors of human Bcl-xL. Q07817. GST-Bcl-xL / FITC-Bim BH3 peptide fluorescence polarization. inhibition, % at 10.9 µM. hit rate 0.7% among 320,000. AID 2129;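 active means inhibition above the mean of all tested compounds plus 3 SD, cutoff set per campaign, cut at about 30% in these data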;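 further: 0% = DMSO wells and 100% = unlabeled Bim-BH3 peptide competitor; inhibitors lower millipolarization by displacing the labeled peptide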
Target sequence (Q07817 whole entry, looked up): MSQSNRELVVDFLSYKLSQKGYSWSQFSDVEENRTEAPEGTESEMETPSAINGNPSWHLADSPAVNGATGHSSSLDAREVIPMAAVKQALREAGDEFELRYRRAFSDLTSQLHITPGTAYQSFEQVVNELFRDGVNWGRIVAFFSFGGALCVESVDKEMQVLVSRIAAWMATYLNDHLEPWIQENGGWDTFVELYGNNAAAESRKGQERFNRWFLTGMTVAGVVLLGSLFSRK
MEX-5 binding: C. elegans MEX-5 TCR-2 RNA binding activity; AID 1832; activity score (negative = inhibition of binding), % at 10 µM; Q9XUB2; MEX-5/FITC-TCR2 RNA binding, fluorescence polarization; stronger effect = lower value; hit rate 0.38% among 300,000;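 active means inhibition past about -25% in most replicates, and total fluorescence under double the plate's negative control median, limit read from the data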;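 further: 0% = DMSO and -100% = 5 µM competing unlabeled TCR2 RNA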
GLD-1 TGE inh: GLD-1-TGE RNA interaction inhibition (C. elegans); purified GLD-1 + fluorescein TGE RNA, fluorescence polarization; inhibition, % at 5.96 µM; hit rate 0.44% among 320,000; AID 2280;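 active means percent inhibition above a per-plate cutoff, the plate mean of test compounds plus 3 SD, cut at about 30% in these data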;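 further: 0% = DMSO wells with GLD-1 and probe and 100% = wells lacking GLD-1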
E coli Lon inh: inhibitors of E. coli Lon protease; inhibition, % at 7.94 µM; P0A9M0; hit rate 0.42% among 360,000; purified E. coli Lon protease, fluorescence polarization; in the data active means inhibition above about 13%, passing the limit was not always enough;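 further: 0% = enzyme with probe and DMSO and 100% = no enzyme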
The depositor's hits bear a star; i = inactive; ? = inconclusive; · = no result shown; + = active, no number. Rows were chosen to be rich in hits. Some 1.3% of all compounds tested hit in one or more screens of this group.

SMILES	EBV gp42 inh	Bcl-xL primary	MEX-5 binding	GLD-1 TGE inh	E coli Lon inh
CC(=O)Nc1nc(C)c(-c2csc(Nc3cccc([N+](=O)[O-])c3)n2)s1	63*	13	2	5	-1
Nc1c(C(=O)NCC2CCCO2)sc2nc3c(c(-c4ccco4)c12)CC/C3=C\c1ccco1 (stereo unspecified)	98*	·	·	·	-7
C/C(=N\NC(=O)c1cc(O)cc(O)c1)c1ccc(NC(=O)Cc2ccccc2)cc1	·	32*	-3	6	-5
CC(C)(C)N1CC(c2nc3ccccc3n2CCOc2ccccc2)CC1=O (stereo unspecified)	67*	2	0	-3	1
COc1cccc(/C=C2\SC(=S)N(CCCC(=O)NC3=NCCS3)C2=O)c1	·	3	-34*	0	-3
O=C(CSc1c2c(nc3cc(Cl)ccc13)CCCC2)NCc1ccco1	1	7	-2	6	-16
Cc1cnc(C(=O)OCc2nc3ccsc3c(=O)[nH]2)cn1	·	30*	·	14	-26
O=C(CSc1nc(-c2ccc(F)cc2)nc2c1Cc1ccccc1O2)Nc1cccc(C(=O)O)c1	71*	·	2	·	-5
O=C(NCCCO)c1ccc2nc(-c3ccco3)c(-c3ccco3)nc2c1	-6	·	·	·	-3
Cc1c(Cl)cnc(NC(=O)COC(=O)c2ccc([N+](=O)[O-])s2)c1Cl	43	42*	0	19	-1
O=c1c(-c2ccco2)[n+]([O-])c2ccccc2n1OCc1ccccc1	-30	30*	-6	38*	-7
COc1ccc(S(=O)(=O)N2CCOCC2)cc1NC(=O)CSc1nnc2ccccn12	-29	-17	1	2	·
C1=C[C@H]2CCCN3CC[C@@H]([C@@H]2[C@]32CO2)[C@H]1CCOCc1ccccc1	·	·	·	·	-2
CC(C)CSC1=NSC2=NC(=O)/C(=C\c3ccccc3)C(=N)N12	0	-4	-5	-13	-28
Cc1cccc(NC(=O)c2sc(Cl)nc2-c2ccccc2)c1	-10	1	1	-1	-9
Nc1c2ccccc2nc2ccccc12	-11	3	1	5	-1
Oc1ccc(O)c(-c2cnns2)c1	-23	19	-63*	14	19
O=c1c(O)cccc2cc(O)c(O)c(O)c12	82*	86*	-37*	22	15
O=C1C(Cl)=C(N2CCOCC2)C(=O)N1CCc1ccccc1	-5	1	-15	5	1
COc1ccc([N+](=O)[O-])cc1NC(=O)C(C)Sc1nc(-c2ccccc2)cs1 (stereo unspecified)	-11	5	2	3	-10
CCCOc1ccc(N)cc1N	42	117*	-8	-5	-16
CCC1CCc2sc(C(=O)OCC(=O)N(CCOC)c3c(N)n(Cc4ccccc4)c(=O)[nH]c3=O)cc2C1 (stereo unspecified)	·	2	4	5	-10
O=[N+]([O-])c1ccc(Sc2cccc3cccnc23)c2cccnc12	62*	2	-14	1	0
Cc1cc(C)n2nc(C)c(Br)c2n1	-10	-1	-1	6	2
O=C(C[n+]1cc(Br)cc2ccccc21)c1ccc(Cl)cc1	·	84*	2	-36	-19
SMILES	EBV gp42 inh	Bcl-xL primary	MEX-5 binding	GLD-1 TGE inh	E coli Lon inh
O=C(Nc1ccccc1N1CCCC1)c1ccc([N+](=O)[O-])o1	·	9	5	1	-13
O=C1CSC(=S)N1N1C(=O)c2cccc([N+](=O)[O-])c2C1=O	-3	19	-28*	5	·
O=C1NC(=O)/C(=C\c2ccc(O)cc2O)S1	34	31*	-21	-12	3
O=C(NCCN1CCOCC1)c1ccc(NS(=O)(=O)c2cccc([N+](=O)[O-])c2)cc1	·	4	0	3	-12
CN1/C(=C/C=C(C#N)C#N)C(C)(C)c2ccccc21	54*	47*	-87*	-114	-1
COc1cc([N+](=O)[O-])cc(/C=N/NC(=O)CC#N)c1O	-8	·	-32*	·	·
O=C(c1ccc(S(=O)(=O)Nc2ccccc2Cl)cc1)N1CCOCC1	·	8	-1	8	-7
Oc1ccc(N2CCN(c3nc(-c4cccs4)nc4ccccc34)CC2)cc1	-15	32*	-1	8	1
CN(C)c1ccc(N/C=C/C(=O)c2ccccc2)cc1	-61	-12	·	5	0
CCOc1ccccc1C(=O)NCC(=O)NNC(=O)c1csc(N2CCOCC2)n1	·	·	·	·	9
O=C(N/N=C/c1ccc(-c2cccc([N+](=O)[O-])c2)o1)c1ccc([N+](=O)[O-])cc1	-8	5	-35*	-2	-5
CC1CC(C)CN(CCCNC(=O)C2CCCN(c3ncnc4c3nc3n4CCCCC3)C2)C1 (stereo unspecified)	·	4	0	41*	-4
CC(=O)Nc1cc2c(c(Cl)c1Cl)-c1ccccc1C2=O	·	·	·	·	-1
Cc1ccc(S(=O)(=O)C(C#N)c2nc3ccccc3nc2N2CCN(C)CC2)cc1 (stereo unspecified)	-1	8	0	5	-7
Cn1c(N)c(C(=O)NCc2ccccc2)sc1=S	4	34*	1	2	1
CC1CCCN(Cc2c(O)ccc3c2O/C(=C\c2ccco2)C3=O)C1 (stereo unspecified)	49	123*	?	95*	-11
O=C(NC1CCCc2c1cnn2-c1ccc(F)cc1F)c1ccccn1 (stereo unspecified)	-9	31*	0	-5	-12
Cc1noc(/C=C/c2ccc(-c3ccccc3Cl)o2)c1[N+](=O)[O-]	130*	-59	2	-60	-91
C/C(=N/OC(=O)c1c(-c2c(Cl)cccc2Cl)noc1C)c1cnccn1	55*	0	2	8	-2
O=C(O)c1cc(-c2ccco2)nc2ccccc12	-19	34*	-10	14	4
CCN(CC)CCN1C2=C(C(=O)CC(C)(C)C2)C(c2cccc(F)c2)C2=C1CC(C)(C)CC2=O	140*	7	-1	-1	1
CCC(C)Sc1cccc(-c2nc3ccc(C)cn3c2NC2CCCCC2)c1 (stereo unspecified)	·	2	3	-13	8
COCCOC(=O)C1=C(C)NC(=O)NC1c1c(Cl)nc2ccccn2c1=O (stereo unspecified)	3	3	-1	12	19
Cc1cccn2c(=O)c3cc(C(=O)NC4CCCC4)c(=N)n(CCc4ccccc4)c3nc12	·	4	-39*	-7	8
Cc1nc(C(=O)N/N=C/c2[nH]ncc2Br)cs1	-15	7	2	-6	7
CC(=O)/C(N=Nc1nc2c([nH]1)c(=O)n(C)c(=O)n2C)=C(\C)O	15	9	-36*	11	8
CCOC(=O)C1CCN(C(=O)c2cc3cc(C)ccc3[nH]2)CC1	·	2	-2	-3	0

Source: PubChem BioAssay (several laboratories)
